Compound activity deposited in PubChem BioAssay by National Center for Advancing Translational Sciences (NCATS).
Only some compounds are listed: those with a hit (about 1.5% of all), similar ones and a draw of the others.
FEN1 inh-1 – inhibitors of human flap endonuclease 1; P39748; Recombinant FEN1 flap cleavage, fluorescence, 15 min; Potency, µM (highest dose often 114 µM), for the others: at the top dose activity change, negative = inhibition, actives largely listed as inhibitors; 390,000 compounds, 0.35% hits; further: potency means the concentration at half of the fitted maximal effect; on the % scale 0 is the no-effect control and ±100 the full control effect; nearly all actives have a fitted effect of over 65% in size
Target sequence (P39748 whole entry, looked up): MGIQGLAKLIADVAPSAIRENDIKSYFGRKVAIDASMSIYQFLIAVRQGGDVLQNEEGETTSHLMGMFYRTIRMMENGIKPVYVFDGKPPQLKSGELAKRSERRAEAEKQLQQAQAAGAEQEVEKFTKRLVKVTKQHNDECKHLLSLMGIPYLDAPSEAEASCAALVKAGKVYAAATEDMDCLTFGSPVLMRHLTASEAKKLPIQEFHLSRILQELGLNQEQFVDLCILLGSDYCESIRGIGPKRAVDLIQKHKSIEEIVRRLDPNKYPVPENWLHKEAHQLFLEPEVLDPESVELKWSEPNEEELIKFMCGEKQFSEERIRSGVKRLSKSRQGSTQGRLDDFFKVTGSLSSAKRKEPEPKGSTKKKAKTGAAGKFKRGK
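FEN1 at 10 nM, compound pretreatment for 15 min (room temperature), 50 nM final substrate to initiate; endpoint reads at 0 and 15 min; DMSO-only plates used as vehicle background.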
Tb PFK inh – blocks T. brucei phosphofructokinase; T. brucei PFK, ADP-Glo luminescence; Potency, µM (doses to about 57.5 µM), inactives show at the highest dose activity, negative = inhibition, most hits filed as inhibitors; O15648; 330,000 compounds, 0.17% hits;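 further: potency means the concentration at half of the fitted maximal effect; 0% = uninhibited 1x PFK enzyme wells and -100% = no-enzyme wells; nearly all actives have a fitted effect of over 60% in size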
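PFK 1.25 nM, F6P 0.5 mM, ATP 0.1 mM, 0.1 M TEA pH 8.0, 5 mM MgCl2, 0.01% Tween20, 0.1% BSA; 45 min RT. ADP-Glo readout. qHTS titration up to 57 uM; curves fitted, compounds curve-classed.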
PGK inhibitor – T. brucei PGK inhibition | PGK/GAPDH coupled, Kinase-Glo luminescence, 60 min | 380,000 compounds, 0.043% hits | Potency, µM (doses to about 57.5 µM), without a hit: at the highest dose activity change, negative = inhibition, actives largely listed as inhibitors; further: potency means the concentration at half of the fitted maximal effect; on the % scale 0 is the no-effect control and ±100 the full control effect; nearly all actives have a fitted effect of over 60% in size
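Luminescent ATP detection (Kinase-Glo Plus) follows a 60-minute room-temperature incubation, with wells lacking PGK as controls. Buffer: 100 mM TEA (pH 7.6), 5 mM MgCl2, 0.01% Tween-20. Coupling enzyme GAPDH (100 nM final) supplies unstable 1,3-BPG in-well.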
TDP1 block – TDP1 (human) enzyme inhibition; Q9NUW8; recombinant TDP1, AlphaScreen DNA substrate cleavage; Potency, µM (doses to about 130 µM), for inactives: top-dose activity change, negative = inhibition, usual class: inhibitors; 350,000 compounds, 0.28% hits; AID 485290; further: potency means the concentration at half of the fitted maximal effect; on the % scale 0 is the no-effect control and ±100 the full control effect; nearly all actives have a fitted effect of over 40% in size
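Tdp1 1 nM final; 15 min RT w/ cpd; substrate 15 nM, 5 min; beads 10 ug/ml, 10 min; AlphaScreen read. Neg ctrl: no enzyme.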
WRN helicase inh – blocks human WRN helicase | WRN helicase unwinding, fluorescent forked duplex, kinetic | 360,000 compounds, 0.46% hits | Q14191 | AID 651768 | Potency, µM (doses to about 114 µM), inactives show at the top dose activity change, negative = inhibition, most hits filed as inhibitors; further: potency means the concentration at half of the fitted maximal effect; on the % scale 0 is the no-effect control and ±100 the full control effect; nearly all actives have a fitted effect of over 55% in size
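Kinetic fluorescence helicase assay: unwinding of a quenched forked DNA duplex (100 nM final) with 2 mM ATP final raises red fluorescence (525/598 nm). Compounds sat 15 min at room temperature with 20 nM WRN beforehand.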
PI5P4K alpha inh – PI5P4K alpha (human) kinase inhibition; 330,000 compounds, 1.2% hits; AID 652105; PI5P4Kalpha enzyme, ADP-Glo luminescence, 60 min; active compounds read low; P48426; max response, %; active means max response of -50% or lower; inconclusive means between -30% and -50%; inactive means -30% or higher; further: value at the top dose of about 77 µM; on the % scale 0 is the no-effect control and ±100 the full control effect
Target sequence (P48426 whole entry, looked up): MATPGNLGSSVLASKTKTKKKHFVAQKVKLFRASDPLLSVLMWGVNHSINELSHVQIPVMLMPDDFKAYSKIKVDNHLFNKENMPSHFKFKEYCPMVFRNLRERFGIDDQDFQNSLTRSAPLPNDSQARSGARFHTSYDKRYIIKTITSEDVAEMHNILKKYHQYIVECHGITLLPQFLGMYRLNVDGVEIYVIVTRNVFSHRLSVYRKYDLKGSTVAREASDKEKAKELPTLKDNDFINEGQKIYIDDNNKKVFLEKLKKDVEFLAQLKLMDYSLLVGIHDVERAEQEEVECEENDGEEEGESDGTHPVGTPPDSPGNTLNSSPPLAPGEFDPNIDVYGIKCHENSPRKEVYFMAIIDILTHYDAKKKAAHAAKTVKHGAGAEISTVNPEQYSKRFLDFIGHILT
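Enzyme plus substrate dispensed, test compounds pinned in, then ATP (5 microM final) added. After 60 min at RT, ADP-Glo reagent 1 for 45 min and reagent 2 for 30 min preceded luminescence imaging.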
FEN1 inh-2 – confirmation of human FEN1 inhibitors; shares compounds with FEN1 inh-1; FEN1 flap cleavage, TAMRA/BHQ2 fluorogenic DNA substrate; Potency, µM, usual class: inhibitors; 880 compounds, 79% hits; further: potency means the concentration at half of the fitted maximal effect; nearly all actives have a fitted effect of over 60% in size
Active calls of the source: *; i = inactive; ? = inconclusive; nt = no result shown; [ ] = dose if it differs, or a comment. Unless noted, the call rests on the fitted dose curve; in most records, active means well fitted curve in the direction sought with a large enough effect; inconclusive means small, poorly fitted or top-dose-only effect, or another doubt; inactive means no such curve, though single readings can be large; an effect the other way counts as inactive or inconclusive.

SMILES	FEN1 inh-1	Tb PFK inh	PGK inhibitor	TDP1 block	WRN helicase inh	PI5P4K alpha inh	FEN1 inh-2
Cc1ccc2nc(N=C(N)N)nc(C)c2c1	50µM*	3%	-5%	-5%	41%	1	34*
Cc1csc(NC(=O)CN(C)S(=O)(=O)c2cccc3cccnc23)n1	-7%	3%	-6%	-8%	0%	-4	nt
COCCCNC(=O)c1cccn2c(=O)c3cc4ccccc4cc3nc12	?	-3%	-10%	9%	-12%	nt	?
Cc1ccc(S(=O)(=O)N(C)C)cc1NC(=O)COC(=O)/C=C/c1ccc(F)cc1	-7%	-7%	-8%	2%[0.505 µM]	-1%	-6	nt
O=C1c2ccccc2C(=O)N1c1nc(-c2ccc(F)cc2)cs1	-11%	nt	nt	nt	nt	nt	nt
CCn1cc(C(=O)O)c(=O)c2cc(F)c(N/N=C/c3ccccc3[N+](=O)[O-])cc21	-20%	0%	1%	-11%	?	?	7.6*
CC(=O)Nc1sc2c(c1-c1nc3ccccc3s1)CCCNC2	nt	nt	nt	nt	nt	nt	34*
COc1cc(/C=C2\SC(=S)N(CC(=O)O)C2=O)ccc1OC(=O)c1ccco1	12%	3%	-10%	0%[0.0935 µM]	-22%	-13	nt
c1nc(NCCCN2CCCCC2)c2cc(-c3ccc4c(c3)OCO4)ccc2n1	nt	nt	nt	nt	nt	nt	34*
O=C1c2ccccc2C(=O)N1c1ccccc1O	nt	nt	nt	1%	nt	nt	nt
O=C(O)c1ccccc1-c1noc(-c2ccccc2F)n1	nt	2%	nt	nt	nt	nt	nt
COCCCNc1ncnc2sc3c(c12)CCC(C)C3 (centres undefined)	-9%	-4%	-7%	-8%	-1%	3	nt
COC(=O)/C=C/c1ccccc1S(=O)(=O)NC(C)C	14%	nt	nt	nt	nt	nt	nt
Cc1ccc2nc(/C=C/c3ccc(N(C)C)cc3)ccc2c1	10%	nt	nt	nt	nt	nt	nt
CCN(CC)CCOc1ccc2c(c1)C(=NO)c1cc(OCCN(CC)CC)ccc1-2	13µM*	-7%	-10%	-5%	35µM*	nt	8.5*
O=c1c(C(c2ccc(Br)cc2)c2c(O)nc3n(c2=O)CCCS3)c(O)nc2n1CCCS2	-15%	2%	-6%	-2%	-20%	-3	nt
COc1ccc(C2Nc3ccccc3C(=O)N2C2CCCC2)cc1COc1ccc(NC(C)=O)cc1 (centres undefined)	nt	nt	nt	-2%	nt	nt	nt
CC(=O)NCCCC[C@H](NC(=O)OC(C)(C)C)C(=O)Nc1ccc2c(C(F)(F)F)cc(=O)oc2c1	nt	nt	nt	1%	nt	nt	nt
O=C(COC(=O)c1ccc([N+](=O)[O-])s1)Nc1ccccc1	-18%	-1%	-4%	7%	-3%[57.1 µM]	-7	21*
CCOc1ccccc1NC(=O)CSc1nc2ccccc2c2nc(CCn3cncc3C)nn12	-25%	nt	13%	-1%	nt	nt	?
Cc1ccccc1NC(=O)CN1C(=O)N/C(=C\c2ccccc2OCc2ccc(C(=O)O)cc2)C1=O	?	-1%	?	3%[0.0935 µM]	-19%[11.6 µM]	?	85*
NS(=O)(=O)c1ccc(CCNC(=O)COC(=O)c2ccc([N+](=O)[O-])o2)cc1	?	-4%	-5%	-11%	-5%	1	11*
CCOc1cc(N2CCOCC2)c(OCC)cc1NC(=O)COC(=O)c1ccc([N+](=O)[O-])o1	28µM*	3%	-12%	-7%	-5%[11.6 µM]	7	8.5*
CCOC(=O)C1CCN(C(=O)COC(=O)c2ccc([N+](=O)[O-])o2)CC1	?	0%	-2%	nt	16%	-4	11*
Cc1sc2nc(SCC(=O)NCc3ccco3)n(C)c(=O)c2c1C	-10%	0%	-10%	-5%	-8%[57.1 µM]	-1	nt
SMILES	FEN1 inh-1	Tb PFK inh	PGK inhibitor	TDP1 block	WRN helicase inh	PI5P4K alpha inh	FEN1 inh-2
CCC(Sc1nc2ccsc2c(=O)n1Cc1ccc(C(=O)O)cc1)C(=O)Nc1ccc(C)c(Cl)c1 (centres undefined)	?	-5%	-18%	-13%	-18%	-1	?
CC1(C(=O)NS(=O)(=O)C2CC2)CCN(C(=O)C2(c3ccc(Cl)cc3)CCCC2)C1 (centres undefined)	nt	nt	nt	nt	-1%	0	nt
CC(C)(C)n1ncc2c(=O)n(Cc3ccc(Cl)cc3C(F)(F)F)cnc21	7%	nt	nt	nt	nt	nt	nt
CC1Cc2ccccc2C[N+]1(C)CC(=O)c1cccc([N+](=O)[O-])c1 (centres undefined)	0%	nt	nt	nt	nt	nt	nt
CCC1OCCC=CC1C (centres undefined)	nt	nt	nt	8%[21 µM]	nt	nt	nt
CN(C)c1ccc(C=C2SC(=S)NC2=O)cc1	-34%	nt	-14%	nt	?	-14	?
CCOC(=O)C1=C(O)C(=O)C(C(=O)OCC)C1 (centres undefined)	4.5µM*	nt	-4%	nt	5%	-20	8.5*
CCOc1cc(-c2ccc3c(c2)OCO3)cc(=[O+]CC)c2c(C)oc(C)c12	45µM*	nt	nt	1%	nt	nt	?
CCC(=O)NC(c1ccc(Br)o1)c1cc(Cl)c2cccnc2c1O (centres undefined)	nt	nt	nt	1%	nt	nt	nt
CNc1c2cccc(C)c2nc2c(C(=O)NCCN(C)C)cccc12	2.8µM*	nt	-1%	nt	-10%	6	2.7*
O=C(O)c1cc(NC(=O)c2ccc([N+](=O)[O-])cc2)cc(NC(=O)c2ccc([N+](=O)[O-])cc2)c1	?	-2%	-7%	nt	-2%[11.6 µM]	-4	?
O=C(Nc1ccc2[nH]c(=O)[nH]c2c1)c1ccc([N+](=O)[O-])o1	-24%	-27%	-15%	-19%	-8%[11.6 µM]	-25	43*
CC(=O)c1ccccc1NC(=O)CCN1C(=O)C2CCCCC2C1=O (centres undefined)	-8%	-5%	-4%	1%	-9%	-14	nt
CC(C)(C)/C(O)=C/c1nc2cc(Cl)ccc2oc1=O	28µM*	-8%	-4%	8%	-10%	-3	12*
O=C(O)c1cccc2[nH]c(C(F)(F)F)nc12	-6%	-5%	9%	-4%	5%	-6	nt
CC(=O)c1c(O)cccc1O	nt	nt	nt	-2%	nt	nt	nt
NS(=O)(=O)c1ccc(N=Nc2c[nH]c(=O)c(O)c2)cc1	?	-29%	?	-6%	?	-63*	?
O=C(COC(=O)c1ccc([N+](=O)[O-])o1)NCc1ccccc1	?	0%	-8%	-10%	-20%	6	13*
